# In publication PMC7862700, “An all-to-all approach to the identification of sequence-specific readers for epigenetic DNA modifications on cytosine”:
# What was measured:
# Test in all cases: DAPPL (digital affinity profiling via proximity ligation, sequencing); 10 mM Tris-HCl pH 7.5, 50 mM NaCl, 1 mM DTT, 4% glycerol, room temperature, 30 min; GST-TFs on glutathione beads, 16-mer random dsDNA library, 0.1% formaldehyde crosslink after washing; high values mean tight binding
# FLI1 = target: T1, FLI1 (Homo sapiens, UniProt Q01543 1-452); conditions: protein: recombinant; tags: N-terminal GST; dsDNA, one strand shown
# T1 sequence: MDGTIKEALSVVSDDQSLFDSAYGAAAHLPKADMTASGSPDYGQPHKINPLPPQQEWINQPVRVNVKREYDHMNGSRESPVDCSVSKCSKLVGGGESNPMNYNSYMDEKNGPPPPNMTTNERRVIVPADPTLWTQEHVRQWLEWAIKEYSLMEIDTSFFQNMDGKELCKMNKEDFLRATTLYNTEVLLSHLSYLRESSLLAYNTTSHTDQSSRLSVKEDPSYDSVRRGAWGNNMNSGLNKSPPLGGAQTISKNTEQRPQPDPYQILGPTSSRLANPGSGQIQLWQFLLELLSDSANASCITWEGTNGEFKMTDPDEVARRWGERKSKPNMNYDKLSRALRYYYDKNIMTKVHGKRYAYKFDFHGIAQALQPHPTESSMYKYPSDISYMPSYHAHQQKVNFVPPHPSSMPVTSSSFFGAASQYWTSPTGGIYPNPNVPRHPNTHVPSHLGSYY
# Procedure, shortened: (§1)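 Beads coated with glutathione captured GST-fused human transcription factors that had been expressed in yeast, and the factors were then given DNA barcodes and pooled with a tag-only sample. The pools were incubated with 200 nmole of a random double-stranded 16-mer DNA library in Tris/NaCl/DTT/glycerol buffer for 30 min at room temperature, washed, crosslinked with 0.1% formaldehyde and proximity-ligated with BsaI/T4 ligase at 37 °C for 1 h. PCR amplification and Illumina NextSeq500 sequencing came last. Binding signal is each hexamer's read frequency for a factor divided by its frequency for the tag-only sample.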
# ELK1 = target: T2, ELK1 (Homo sapiens, UniProt P19419 1-428); conditions: protein: recombinant; tags: N-terminal GST; dsDNA, one strand shown
# T2 sequence: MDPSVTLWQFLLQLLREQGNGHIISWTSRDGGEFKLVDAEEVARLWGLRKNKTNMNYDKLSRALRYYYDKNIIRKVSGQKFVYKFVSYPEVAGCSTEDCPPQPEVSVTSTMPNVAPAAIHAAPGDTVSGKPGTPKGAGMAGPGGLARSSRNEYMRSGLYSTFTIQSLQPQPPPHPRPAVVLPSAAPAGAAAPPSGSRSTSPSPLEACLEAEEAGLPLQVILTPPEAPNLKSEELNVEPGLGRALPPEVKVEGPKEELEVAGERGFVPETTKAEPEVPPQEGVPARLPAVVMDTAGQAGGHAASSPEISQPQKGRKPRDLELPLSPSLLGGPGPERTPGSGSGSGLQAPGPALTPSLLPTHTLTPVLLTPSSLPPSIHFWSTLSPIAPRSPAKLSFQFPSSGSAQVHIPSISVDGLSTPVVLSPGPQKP
# Procedure, shortened: as §1
# GABPA = target: T3, GABPA (Homo sapiens, UniProt Q06546 1-454); conditions: protein: recombinant; tags: N-terminal GST; dsDNA, one strand shown
# T3 sequence: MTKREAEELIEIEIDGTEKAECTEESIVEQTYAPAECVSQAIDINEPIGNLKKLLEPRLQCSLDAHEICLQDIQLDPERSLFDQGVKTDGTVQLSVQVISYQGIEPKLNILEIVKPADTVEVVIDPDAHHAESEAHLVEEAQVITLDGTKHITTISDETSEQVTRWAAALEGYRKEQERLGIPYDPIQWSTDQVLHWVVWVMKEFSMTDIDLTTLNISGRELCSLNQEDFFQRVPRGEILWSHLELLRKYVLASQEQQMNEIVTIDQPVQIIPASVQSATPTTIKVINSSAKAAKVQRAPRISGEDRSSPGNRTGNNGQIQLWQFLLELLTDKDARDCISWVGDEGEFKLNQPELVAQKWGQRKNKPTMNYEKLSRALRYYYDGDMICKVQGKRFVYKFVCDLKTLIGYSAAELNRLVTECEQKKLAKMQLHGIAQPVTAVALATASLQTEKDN
# Procedure, shortened: as §1
# ERG = target: T4, ERG (Homo sapiens, UniProt P11308 1-479); conditions: protein: recombinant; tags: N-terminal GST; dsDNA, one strand shown
# T4 sequence: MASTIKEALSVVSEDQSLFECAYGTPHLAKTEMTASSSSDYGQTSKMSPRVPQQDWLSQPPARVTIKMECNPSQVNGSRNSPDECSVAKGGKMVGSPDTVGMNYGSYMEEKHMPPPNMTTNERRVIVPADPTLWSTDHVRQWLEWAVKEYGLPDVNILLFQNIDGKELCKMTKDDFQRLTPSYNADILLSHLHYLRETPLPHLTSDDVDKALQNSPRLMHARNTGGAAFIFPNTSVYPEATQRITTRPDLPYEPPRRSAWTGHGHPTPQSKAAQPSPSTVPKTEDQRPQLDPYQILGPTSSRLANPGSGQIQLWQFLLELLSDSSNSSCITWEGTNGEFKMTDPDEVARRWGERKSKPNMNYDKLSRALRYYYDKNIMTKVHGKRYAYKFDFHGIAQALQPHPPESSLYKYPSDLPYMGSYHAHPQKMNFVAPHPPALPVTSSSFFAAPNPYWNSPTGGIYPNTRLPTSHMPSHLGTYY
# Procedure, shortened: as §1
# ELF1 = ELF1 (Homo sapiens, UniProt P32519 1-619); conditions: protein: recombinant; tags: N-terminal GST; dsDNA, one strand shown
# Chain of ELF1 (P32519 whole entry): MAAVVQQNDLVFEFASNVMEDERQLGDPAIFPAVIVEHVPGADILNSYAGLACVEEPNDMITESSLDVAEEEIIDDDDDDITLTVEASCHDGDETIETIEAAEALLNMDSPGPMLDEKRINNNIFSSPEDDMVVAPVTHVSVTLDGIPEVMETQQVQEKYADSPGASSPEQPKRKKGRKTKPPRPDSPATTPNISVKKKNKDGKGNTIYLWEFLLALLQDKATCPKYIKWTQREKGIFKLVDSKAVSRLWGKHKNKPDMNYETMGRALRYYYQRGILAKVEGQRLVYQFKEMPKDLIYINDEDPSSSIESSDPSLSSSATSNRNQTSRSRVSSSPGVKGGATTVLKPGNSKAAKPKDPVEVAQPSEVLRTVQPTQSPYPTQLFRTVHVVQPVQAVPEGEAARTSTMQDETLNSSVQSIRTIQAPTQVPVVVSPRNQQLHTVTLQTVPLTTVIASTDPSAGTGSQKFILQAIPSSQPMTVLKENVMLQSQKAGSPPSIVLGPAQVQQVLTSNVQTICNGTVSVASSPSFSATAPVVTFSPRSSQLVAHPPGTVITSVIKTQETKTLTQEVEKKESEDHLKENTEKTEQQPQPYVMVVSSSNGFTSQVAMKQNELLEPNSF
# Procedure, shortened: as §1
# EHF = target: T5, EHF (Homo sapiens, UniProt Q9NZC4 1-300); conditions: protein: recombinant; tags: N-terminal GST; dsDNA, one strand shown
# T5 sequence: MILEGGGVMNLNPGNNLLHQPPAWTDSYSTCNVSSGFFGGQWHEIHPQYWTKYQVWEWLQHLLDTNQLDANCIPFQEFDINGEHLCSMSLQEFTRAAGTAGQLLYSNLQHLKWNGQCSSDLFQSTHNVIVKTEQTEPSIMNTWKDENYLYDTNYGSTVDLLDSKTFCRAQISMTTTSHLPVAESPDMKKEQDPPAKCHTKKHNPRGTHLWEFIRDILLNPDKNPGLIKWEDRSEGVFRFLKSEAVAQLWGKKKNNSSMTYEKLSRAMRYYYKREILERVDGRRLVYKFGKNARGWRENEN
# Procedure, shortened: as §1
# SPI1 = SPI1 (Homo sapiens, UniProt P17947 1-270); conditions: protein: recombinant; tags: N-terminal GST; dsDNA, one strand shown
# Procedure, shortened: as §1
# SPIB = SPIB (Homo sapiens, UniProt Q01892 1-262); conditions: protein: recombinant; tags: N-terminal GST; dsDNA, one strand shown
# Chain of SPIB (Q01892 whole entry): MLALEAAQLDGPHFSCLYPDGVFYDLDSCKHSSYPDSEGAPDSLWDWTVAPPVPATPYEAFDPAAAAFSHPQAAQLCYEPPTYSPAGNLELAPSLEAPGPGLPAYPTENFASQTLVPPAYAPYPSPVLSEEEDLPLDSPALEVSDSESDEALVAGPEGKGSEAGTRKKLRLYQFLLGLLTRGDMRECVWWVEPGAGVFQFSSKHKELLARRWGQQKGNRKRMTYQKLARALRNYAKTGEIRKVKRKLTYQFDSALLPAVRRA
# Procedure, shortened: as §1
# ELK3 = target: T6, ELK3 (Homo sapiens, UniProt P41970 1-407); conditions: protein: recombinant; tags: N-terminal GST; dsDNA, one strand shown
# T6 sequence: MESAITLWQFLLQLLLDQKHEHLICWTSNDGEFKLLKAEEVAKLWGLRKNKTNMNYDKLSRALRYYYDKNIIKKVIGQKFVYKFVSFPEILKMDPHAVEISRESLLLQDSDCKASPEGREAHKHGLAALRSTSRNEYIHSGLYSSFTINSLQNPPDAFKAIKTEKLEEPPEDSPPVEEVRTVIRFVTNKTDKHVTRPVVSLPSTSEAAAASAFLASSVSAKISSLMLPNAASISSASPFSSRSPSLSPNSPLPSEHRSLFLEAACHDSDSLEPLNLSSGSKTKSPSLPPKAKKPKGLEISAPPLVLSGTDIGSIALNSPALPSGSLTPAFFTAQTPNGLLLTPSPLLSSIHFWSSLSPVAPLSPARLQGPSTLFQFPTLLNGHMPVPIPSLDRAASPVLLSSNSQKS
# Procedure, shortened: as §1
# FEV = target: T7, FEV (Homo sapiens, UniProt Q99581 1-238); conditions: protein: recombinant; tags: N-terminal GST; dsDNA, one strand shown
# T7 sequence: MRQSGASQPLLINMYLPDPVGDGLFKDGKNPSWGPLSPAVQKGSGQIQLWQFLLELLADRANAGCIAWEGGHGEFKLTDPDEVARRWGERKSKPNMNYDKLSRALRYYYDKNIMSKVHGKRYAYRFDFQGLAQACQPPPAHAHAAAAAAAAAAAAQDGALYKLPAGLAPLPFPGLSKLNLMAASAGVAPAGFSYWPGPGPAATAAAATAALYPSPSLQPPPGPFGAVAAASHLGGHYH
# Procedure, shortened: as §1
# ETV5 = ETV5 (Homo sapiens, UniProt P41161 1-510); conditions: protein: recombinant; tags: N-terminal GST; dsDNA, one strand shown
# Chain of ETV5 (P41161 whole entry): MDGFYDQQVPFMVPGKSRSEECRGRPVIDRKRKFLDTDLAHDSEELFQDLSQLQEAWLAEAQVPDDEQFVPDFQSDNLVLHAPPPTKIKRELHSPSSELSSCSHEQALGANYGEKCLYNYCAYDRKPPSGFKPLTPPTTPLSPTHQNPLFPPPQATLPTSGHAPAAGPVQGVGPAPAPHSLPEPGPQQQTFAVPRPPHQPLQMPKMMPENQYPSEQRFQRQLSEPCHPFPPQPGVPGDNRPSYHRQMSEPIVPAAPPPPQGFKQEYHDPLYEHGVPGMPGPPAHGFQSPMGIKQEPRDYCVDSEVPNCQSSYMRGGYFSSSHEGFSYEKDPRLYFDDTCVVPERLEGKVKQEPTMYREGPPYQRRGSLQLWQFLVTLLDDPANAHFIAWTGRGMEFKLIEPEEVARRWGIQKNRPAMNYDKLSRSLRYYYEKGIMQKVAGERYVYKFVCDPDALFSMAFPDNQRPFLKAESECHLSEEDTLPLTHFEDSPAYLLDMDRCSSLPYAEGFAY
# Procedure, shortened: as §1
# HSF1 = HSF1 (Homo sapiens, UniProt Q00613 1-529); conditions: protein: recombinant; tags: N-terminal GST; chain copies: 3; dsDNA, one strand shown
# Chain of HSF1 (Q00613 whole entry): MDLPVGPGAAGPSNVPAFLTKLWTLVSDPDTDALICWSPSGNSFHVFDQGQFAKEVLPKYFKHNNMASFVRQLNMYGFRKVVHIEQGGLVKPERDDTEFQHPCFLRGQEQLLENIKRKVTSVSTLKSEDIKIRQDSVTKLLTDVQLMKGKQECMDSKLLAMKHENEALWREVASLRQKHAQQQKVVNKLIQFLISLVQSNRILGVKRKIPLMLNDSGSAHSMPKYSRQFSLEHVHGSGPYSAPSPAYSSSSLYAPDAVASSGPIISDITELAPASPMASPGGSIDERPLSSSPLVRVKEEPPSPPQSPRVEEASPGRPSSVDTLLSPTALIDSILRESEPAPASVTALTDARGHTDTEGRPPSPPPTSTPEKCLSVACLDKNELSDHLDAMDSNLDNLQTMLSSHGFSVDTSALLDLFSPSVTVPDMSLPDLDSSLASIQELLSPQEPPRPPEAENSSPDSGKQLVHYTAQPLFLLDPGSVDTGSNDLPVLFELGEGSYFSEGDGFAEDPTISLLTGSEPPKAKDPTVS
# Procedure, shortened: as §1
# SPIC = target: T8, SPIC (Homo sapiens, UniProt Q8N5J4 1-248); conditions: protein: recombinant; tags: N-terminal GST; dsDNA, one strand shown
# T8 sequence: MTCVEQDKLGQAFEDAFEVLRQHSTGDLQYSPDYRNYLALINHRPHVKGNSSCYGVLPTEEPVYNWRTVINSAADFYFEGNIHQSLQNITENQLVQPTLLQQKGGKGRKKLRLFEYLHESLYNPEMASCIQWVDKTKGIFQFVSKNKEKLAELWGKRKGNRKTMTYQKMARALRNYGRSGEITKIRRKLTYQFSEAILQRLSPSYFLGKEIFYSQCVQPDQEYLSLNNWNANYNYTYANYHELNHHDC
# Procedure, shortened: as §1
# ELF4 = ELF4 (Homo sapiens, UniProt Q99607 1-663); conditions: protein: recombinant; tags: N-terminal GST; dsDNA, one strand shown
# Chain of ELF4 (Q99607 whole entry): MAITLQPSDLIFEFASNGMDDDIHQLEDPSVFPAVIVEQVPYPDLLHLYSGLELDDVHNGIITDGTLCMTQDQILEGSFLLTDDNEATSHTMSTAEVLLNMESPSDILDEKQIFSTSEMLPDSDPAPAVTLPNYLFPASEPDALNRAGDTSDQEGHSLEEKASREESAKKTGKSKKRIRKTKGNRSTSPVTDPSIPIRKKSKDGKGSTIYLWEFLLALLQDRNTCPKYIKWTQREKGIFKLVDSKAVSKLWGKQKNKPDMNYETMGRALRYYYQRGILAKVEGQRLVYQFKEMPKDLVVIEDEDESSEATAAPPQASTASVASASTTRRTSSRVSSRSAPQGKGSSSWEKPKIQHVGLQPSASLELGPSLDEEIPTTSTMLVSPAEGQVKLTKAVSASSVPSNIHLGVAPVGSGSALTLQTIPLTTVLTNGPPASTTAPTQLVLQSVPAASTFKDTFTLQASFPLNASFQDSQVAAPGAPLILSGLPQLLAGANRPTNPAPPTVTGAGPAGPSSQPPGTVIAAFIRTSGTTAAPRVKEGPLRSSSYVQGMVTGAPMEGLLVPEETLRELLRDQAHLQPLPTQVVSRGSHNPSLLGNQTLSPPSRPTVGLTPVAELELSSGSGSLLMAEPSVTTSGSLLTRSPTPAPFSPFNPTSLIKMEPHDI
# Procedure, shortened: as §1
# ELK4 = target: T9, ELK4 (Homo sapiens, UniProt P28324-2 1-405); conditions: protein: recombinant; tags: N-terminal GST; dsDNA, one strand shown
# T9 sequence: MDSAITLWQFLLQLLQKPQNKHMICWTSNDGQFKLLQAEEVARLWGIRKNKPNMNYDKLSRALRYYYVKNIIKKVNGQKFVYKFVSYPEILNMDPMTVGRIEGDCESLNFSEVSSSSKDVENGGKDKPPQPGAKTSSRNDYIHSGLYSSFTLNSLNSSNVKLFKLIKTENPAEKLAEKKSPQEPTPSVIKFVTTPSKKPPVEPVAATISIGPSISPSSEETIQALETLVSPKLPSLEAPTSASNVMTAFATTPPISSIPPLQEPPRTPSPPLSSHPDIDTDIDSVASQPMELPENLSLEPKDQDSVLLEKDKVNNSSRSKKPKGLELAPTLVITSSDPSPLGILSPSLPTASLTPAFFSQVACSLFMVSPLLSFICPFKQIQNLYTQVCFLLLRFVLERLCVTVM
# Procedure, shortened: as §1
# ETV2 = target: T10, ETV2 (Homo sapiens, UniProt O00321 1-342); conditions: protein: recombinant; tags: N-terminal GST; dsDNA, one strand shown
# T10 sequence: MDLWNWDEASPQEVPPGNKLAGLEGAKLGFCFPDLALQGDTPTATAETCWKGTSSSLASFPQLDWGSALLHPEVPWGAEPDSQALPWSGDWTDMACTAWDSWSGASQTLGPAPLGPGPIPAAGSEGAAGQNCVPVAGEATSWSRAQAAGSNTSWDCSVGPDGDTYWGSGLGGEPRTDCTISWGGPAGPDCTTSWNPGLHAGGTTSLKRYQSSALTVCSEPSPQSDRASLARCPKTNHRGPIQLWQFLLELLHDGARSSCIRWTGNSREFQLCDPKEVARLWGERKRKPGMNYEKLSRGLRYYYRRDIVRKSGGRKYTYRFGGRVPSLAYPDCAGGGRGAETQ
# Procedure, shortened: as §1
# ELF3 = target: T11, ELF3 (Homo sapiens, UniProt P78545 1-371); conditions: protein: recombinant; tags: N-terminal GST; dsDNA, one strand shown
# T11 sequence: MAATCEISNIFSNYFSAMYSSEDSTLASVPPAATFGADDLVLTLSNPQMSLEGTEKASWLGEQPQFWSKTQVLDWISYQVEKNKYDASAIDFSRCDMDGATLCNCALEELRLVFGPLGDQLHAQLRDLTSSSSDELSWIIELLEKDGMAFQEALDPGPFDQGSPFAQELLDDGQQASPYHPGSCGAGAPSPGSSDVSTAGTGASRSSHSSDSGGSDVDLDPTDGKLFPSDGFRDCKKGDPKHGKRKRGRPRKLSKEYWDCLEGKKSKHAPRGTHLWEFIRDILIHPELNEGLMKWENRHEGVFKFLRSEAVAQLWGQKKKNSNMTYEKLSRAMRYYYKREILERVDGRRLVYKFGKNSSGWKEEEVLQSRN
# Procedure, shortened: as §1
# CRX = CRX (Homo sapiens, UniProt O43186 1-299); conditions: protein: recombinant; tags: N-terminal GST; dsDNA, one strand shown
# Chain of CRX (O43186 whole entry): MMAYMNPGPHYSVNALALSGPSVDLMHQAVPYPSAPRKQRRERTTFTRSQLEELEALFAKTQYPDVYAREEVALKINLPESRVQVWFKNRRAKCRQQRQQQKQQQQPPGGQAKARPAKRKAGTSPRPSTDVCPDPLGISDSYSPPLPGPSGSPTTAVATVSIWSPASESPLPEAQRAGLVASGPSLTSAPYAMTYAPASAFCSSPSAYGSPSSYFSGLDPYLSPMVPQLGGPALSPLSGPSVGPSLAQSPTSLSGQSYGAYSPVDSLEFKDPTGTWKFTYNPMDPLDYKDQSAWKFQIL
# Procedure, shortened: as §1
# ETV1 = ETV1 (Homo sapiens, UniProt P50549 1-477); conditions: protein: recombinant; tags: N-terminal GST; dsDNA, one strand shown
# Chain of ETV1 (P50549 whole entry): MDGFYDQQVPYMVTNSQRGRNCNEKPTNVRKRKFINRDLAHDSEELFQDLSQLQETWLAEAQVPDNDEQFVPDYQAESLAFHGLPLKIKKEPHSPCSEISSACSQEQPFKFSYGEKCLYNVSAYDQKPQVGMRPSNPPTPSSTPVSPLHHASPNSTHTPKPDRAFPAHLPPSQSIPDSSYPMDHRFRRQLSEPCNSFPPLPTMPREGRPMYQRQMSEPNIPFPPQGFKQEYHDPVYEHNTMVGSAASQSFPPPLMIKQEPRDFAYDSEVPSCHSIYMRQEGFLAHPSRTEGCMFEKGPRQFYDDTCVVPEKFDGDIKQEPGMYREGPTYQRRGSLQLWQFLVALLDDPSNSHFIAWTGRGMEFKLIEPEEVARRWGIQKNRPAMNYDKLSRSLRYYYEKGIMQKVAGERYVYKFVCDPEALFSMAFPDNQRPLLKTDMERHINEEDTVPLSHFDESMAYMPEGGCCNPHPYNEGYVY
# Procedure, shortened: as §1
sequence,measurement,setting,value
CTTTTT,binding signal,FLI1,"1.22 fold enrichment (6-mer frequency, TF over GST control)"
same,binding signal,ELK1,"1.16 fold enrichment (6-mer frequency, TF over GST control)"
same,binding signal,GABPA,"1.32 fold enrichment (6-mer frequency, TF over GST control)"
same,binding signal,ERG,"1.25 fold enrichment (6-mer frequency, TF over GST control)"
same,binding signal,ELF1,"1.31 fold enrichment (6-mer frequency, TF over GST control)"
same,binding signal,EHF,"1.17 fold enrichment (6-mer frequency, TF over GST control)"
same,binding signal,SPI1,"1.88 fold enrichment (6-mer frequency, TF over GST control)"
same,binding signal,SPIB,"1.41 fold enrichment (6-mer frequency, TF over GST control)"
same,binding signal,ELK3,"1.37 fold enrichment (6-mer frequency, TF over GST control)"
same,binding signal,FEV,"1.35 fold enrichment (6-mer frequency, TF over GST control)"
same,binding signal,ETV5,"1.28 fold enrichment (6-mer frequency, TF over GST control)"
same,binding signal,HSF1,"1.23 fold enrichment (6-mer frequency, TF over GST control)"
same,binding signal,SPIC,"1.34 fold enrichment (6-mer frequency, TF over GST control)"
same,binding signal,ELF4,"1.43 fold enrichment (6-mer frequency, TF over GST control)"
same,binding signal,ELK4,"1.24 fold enrichment (6-mer frequency, TF over GST control)"
same,binding signal,ETV2,"1.28 fold enrichment (6-mer frequency, TF over GST control)"
same,binding signal,ELF3,"1.58 fold enrichment (6-mer frequency, TF over GST control)"
same,binding signal,CRX,"1.25 fold enrichment (6-mer frequency, TF over GST control)"
same,binding signal,ETV1,"1.32 fold enrichment (6-mer frequency, TF over GST control)"
